Results as given in PubChem BioAssay (EPA / NIEHS).
Where “and” joins values, the source holds several entries; their conditions need not be identical. Identical values can stand only once. Records with an inconclusive call do not appear. Some structures have more than one record in an assay (separate samples or runs), and their calls can disagree. Calls of active or inactive are those of the source. The calls were made as follows, unless noted: active = hit-call score of the fitted dose curve at least 0.9, where 1 is the maximum; inconclusive = response in the unintended direction; inactive = score below 0.9.

Key:
[1] = target: Peroxisome proliferator-activated receptor gamma (Homo sapiens) (UniProt P37231); assay: ATG_hPPARg_XSP2: Attagene TRANS-FACTORIAL Multi-Species (XSP2) HepG2 Assay for human Peroxisome Proliferator-activated Receptor gamma (PPARg) (AID 2283829);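 also: actives raise reporter mRNA above DMSO so AC50 reflects PPARg activation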
Summary of the method: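 Transient MRTU transfection, HepG2; TRANS format (exogenous NR-Gal4 chimeras). 24 h chemical exposure with 3 nM 6-alpha-fluorotestosterone and 1.5 nM norgestrel present. Readout: reporter mRNA via RT-PCR/CE fluorescence, up-direction vs DMSO.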

[2] = target: mouse Peroxisome Proliferator-activated Receptor gamma (PPARg), Pparg (gene 19016) (UniProt P37238); assay: ATG_mPPARg_XSP2: Attagene TRANS-FACTORIAL Multi-Species (XSP2) HepG2 Assay for mouse Peroxisome Proliferator-activated Receptor gamma (PPARg) (AID 2283830);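 also: hits are gains in reporter mRNA above DMSO so AC50 marks activation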
Summary of the method: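 Multiplexed TRANS reporter readout: after 24 h chemical exposure of transfected HepG2 cells (with 3 nM 6-alpha-fluorotestosterone, 1.5 nM norgestrel present), RNA reverse-transcribed, amplified, 6-FAM-labelled and resolved by capillary electrophoresis; mouse PPARg-Gal4 induction scored against DMSO.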

[3] = target: Nuclear receptor subfamily 1 group I member 2 (Mus musculus) (UniProt O54915); assay: ATG_mPXR_XSP2: Attagene TRANS-FACTORIAL Multi-Species (XSP1) HepG2 Assay for mouse Pregnane X Receptor (PXR) (AID 2283831)
Summary of the method: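 Transient HepG2 transfection, multiplexed GAL4-UAS reporters, NR-GAL4 chimeras. 24 h compound exposure. Readout: reporter mRNA, RT-PCR, fluorescent capillary electrophoresis; positive direction vs DMSO baseline.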

[4] = test system: zebrafish Peroxisome Proliferator-activated Receptor gamma (PPARg), gene 557037; assay: ATG_zfPPARg_XSP2: Attagene TRANS-FACTORIAL Multi-Species (XSP2) HepG2 Assay for zebrafish Peroxisome Proliferator-activated Receptor gamma (PPARg) (AID 2283833);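 also: reporter mRNA from a zebrafish PPARg GAL4 chimera measured by RT-PCR and capillary electrophoresis; actives increase reporter signal over DMSO so AC50 reflects activation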
Summary of the method: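 Transfect HepG2 with multiplexed GAL4-UAS reporter constructs; dose chemical 24 h; isolate RNA, reverse-transcribe, PCR-amplify, label and digest reporter products; resolve by capillary electrophoresis. Activity taken as increase over DMSO.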

[5] = test system: turtle Thyroid Hormone Receptor, alpha (TRa), gene 101949057; assay: ATG_trTRa_XSP2: Attagene TRANS-FACTORIAL Multi-Species (XSP1) HepG2 Assay for turtle Thyroid Hormone Receptor, alpha (TRa) (AID 2283834);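 also: hits raise reporter mRNA over the DMSO baseline so AC50 marks activators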
Experimental: (§1) ATG_XSP2_multi-species_TRANS is a cell-based, multiplexed assay created by modifying the existing Attagene TRANS-FACTORIAL system to include a panel of nuclear receptors from some or all the following species: human (Homo sapiens), mouse (Mus musculus), frog (Xenopus laevis), zebrafish (Danio rerio), chicken (Gallus gallus), and turtle (Chrysemys picta). The ECOTOX-FACTORIAL format uses HepG2, a human liver cell line, with measurements taken at 24 hours after chemical dosing in a 24-well plate. Xsp2 included 3 nM 6-alpha-fluorotestosterone and 1.5 nM norgestrel to stimulate the androgen receptor.ATG_trTRa_XSP2 is one of 29 assay components measured or calculated from the ATG_XSP2_multi-species_TRANS assay. It is designed to make measurements of mRNA induction, a form of inducible reporter, as detected with fluorescence intensity signals by Reverse transcription polymerase chain reaction (RT-PCR) and Capillary electrophoresis technology.The assay endpoint ATG_trTRa_XSP2 was analyzed in the positive analysis fitting direction relative to DMSO as the negative control and baseline of activity. Using a type of inducible reporter, measures of mRNA for gain-of-signal activity can be used to understand the reporter gene at the transcription factor-level as they relate to the gene TR. Furthermore, this assay endpoint can be referred to as a primary readout, because this assay has produced multiple assay endpoints where this one serves a reporter gene function. To generalize the intended target to other relatable targets, this assay endpoint is annotated to the nuclear receptor intended target family, where the subfamily is non-steroidal.
(§2) Human liver HepG2 cells are transiently transfected with multiple reporter transcription units (MRTUs) in 6-well plates using FuGene 6 reagent (Roche; 3 ml FuGene/1 mg DNA). The MRTU constructs are regulated by a cis-regulating element (promoter). […] A major difference between the CIS and TRANS system is that in CIS activities of endogenous TFs are measured, whereas the TRANS assay evaluates changes in activities of exogenous, chimeric NR-Gal4 proteins. […] At the end of 24 hour incubation, total RNA was isolated using TriZol reagent (Invitrogen). The isolated RNA is then reverse-transcribed using oligo(dT) primer and Mo-MLV reverse transcriptase (Invitrogen) with DNAse I (Ambion) treatment for 30 min. The one-tenth of the produced cDNA was amplified by PCR using Taq DNA polymerase (Invitrogen) and two reporter sequence-specific primers. The PCR products were fluorescently labeled by primer extension with 6-arboxyfluorescein (6-FAM) 5'-labeled reporter sequence-specific primer (2 min at 95 C, 20 s at 68 C and 10 min at 72 C) and these products were digested with 5U of HpaI (New England Biolabs) for 2h at 37 C. The fragments were purified using Qiaquick PCR columns (Qiagen), analyzed on an ABI 3130xL genetic analyzer (Applied Biosystems) with peak positions identified by using a set of X-rhodamine (ROX)-labeled MapMarker1000 molecular weight standards (BioVentures). The raw capillary electrophoresis data was processed using Attagraph software (Attagene).

[6] = target: zebrafish Thyroid Hormone Receptor beta (TRb), thrb (gene 30607) (UniProt Q9PVE4); assay: ATG_zfTRb_XSP2: Attagene TRANS-FACTORIAL Multi-Species (XSP1) HepG2 Assay for zebrafish Thyroid Hormone Receptor beta (TRb) (AID 2283836)
Summary of the method: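 Reporter transcripts were measured by RT-PCR with fluorescent primer extension and capillary electrophoresis, 24 h after chemical dosing of transiently transfected HepG2 cells. Activity was scored as upward signal versus DMSO baseline.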

[7] = target: zebrafish Thyroid Hormone Receptor alpha (TRa), thraa (gene 30670) (UniProt Q98867); assay: ATG_zfTRa_XSP2: Attagene TRANS-FACTORIAL Multi-Species (XSP1) HepG2 Assay for zebrafish Thyroid Hormone Receptor alpha (TRa) (AID 2283832);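 also: actives raise zebrafish TRa-Gal4 reporter transcript above DMSO baseline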
Experimental: as §1, with “receptor.ATG_zfTRa_XSP2” for “receptor.ATG_trTRa_XSP2”, “ATG_zfTRa_XSP2” for “ATG_trTRa_XSP2”
as §2, with “The one-tenth of the produced cDNA was amplified by PCR using Taq DNA polymerase (Invitrogen) and two reporter sequence-specific primers. The PCR products were fluorescently labeled by primer extension with 6-arboxyfluorescein (6-FAM) 5'-labeled reporter sequence-specific primer (2 min at 95 C, 20 s at 68 C and 10 min at 72 C) and these products were digested with 5U of HpaI (New England Biolabs) for 2h at 37 C.” left out, “The raw capillary electrophoresis data was processed using Attagraph software (Attagene).” left out

[8] = ATG_M_61_XSP2: Attagene TRANS-FACTORIAL Multi-Species (XSP2) HepG2 Assay for M61 Transcription Factor (Internal Marker) (AID 2283835; active = hit-call score of the fitted dose curve at least 0.9, where 1 is the maximum; inactive = score below 0.9;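 also: active means a rise in signal above the DMSO baseline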)
Summary of the method: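 Internal background marker, read as RT-PCR/capillary-electrophoresis reporter mRNA 24 h post-dose in transiently transfected HepG2 cells. Androgen receptor stimulated with 3 nM 6-alpha-fluorotestosterone plus 1.5 nM norgestrel; gain of signal versus DMSO analysed.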

[9] = target: human Thyroid hormone Receptor alpha (TRa), THRA (gene 7067) (UniProt P10827); assay: ATG_hTRa_XSP2: Attagene TRANS-FACTORIAL Multi-Species (XSP2) HepG2 Assay for human Thyroid hormone Receptor alpha (TRa) (AID 2283838)
Summary of the method: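 Gain-of-signal in reporter mRNA, relative to DMSO, after 24 h dosing of transfected HepG2; quantitation by RT-PCR fragment analysis on capillary electrophoresis.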

[10] = ATG_XTT_Cytotoxicity_XSP2: Cytotoxicity Assessment in the Attagene TRANS-FACTORIAL Multi-Species (XSP2) HepG2 Assay (AID 2283837)
Summary of the method: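 XTT-based cell number read-out in human HepG2 liver cells carrying transfected reporter units, measured 24 h after chemical dosing. Activity is signal loss versus DMSO baseline.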

Measured: AC50

mouse Peroxisome Proliferator-activated Receptor gamma (PPARg), Pparg (gene 19016), sequence (P37238 whole entry, looked up, the tested form may be a part): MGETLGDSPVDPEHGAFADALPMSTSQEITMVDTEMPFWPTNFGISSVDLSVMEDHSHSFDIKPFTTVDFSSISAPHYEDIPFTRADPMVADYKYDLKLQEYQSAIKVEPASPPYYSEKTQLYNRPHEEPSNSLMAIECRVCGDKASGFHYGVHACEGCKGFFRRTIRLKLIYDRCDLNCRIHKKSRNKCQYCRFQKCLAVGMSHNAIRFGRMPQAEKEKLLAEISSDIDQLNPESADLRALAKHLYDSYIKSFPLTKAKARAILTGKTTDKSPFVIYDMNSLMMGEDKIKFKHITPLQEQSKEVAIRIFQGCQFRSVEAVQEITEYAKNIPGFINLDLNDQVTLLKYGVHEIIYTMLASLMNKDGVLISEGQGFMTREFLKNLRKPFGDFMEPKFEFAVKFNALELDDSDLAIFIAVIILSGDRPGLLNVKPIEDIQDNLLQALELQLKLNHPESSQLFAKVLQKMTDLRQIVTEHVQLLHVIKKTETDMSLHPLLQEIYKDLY
zebrafish Thyroid Hormone Receptor beta (TRb), thrb (gene 30607), sequence (Q9PVE4 whole entry, looked up): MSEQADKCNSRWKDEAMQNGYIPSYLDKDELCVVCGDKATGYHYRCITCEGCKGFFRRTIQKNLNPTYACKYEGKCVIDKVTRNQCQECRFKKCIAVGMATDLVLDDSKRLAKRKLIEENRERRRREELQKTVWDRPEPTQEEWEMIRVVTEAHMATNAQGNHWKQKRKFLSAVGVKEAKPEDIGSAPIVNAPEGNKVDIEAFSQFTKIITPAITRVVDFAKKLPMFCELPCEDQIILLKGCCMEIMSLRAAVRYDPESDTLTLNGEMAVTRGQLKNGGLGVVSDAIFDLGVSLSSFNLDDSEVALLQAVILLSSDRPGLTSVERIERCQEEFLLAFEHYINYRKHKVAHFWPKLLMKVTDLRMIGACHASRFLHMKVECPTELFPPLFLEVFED
Peroxisome proliferator-activated receptor gamma (Homo sapiens), sequence (P37231 whole entry, looked up, the tested form may be a part): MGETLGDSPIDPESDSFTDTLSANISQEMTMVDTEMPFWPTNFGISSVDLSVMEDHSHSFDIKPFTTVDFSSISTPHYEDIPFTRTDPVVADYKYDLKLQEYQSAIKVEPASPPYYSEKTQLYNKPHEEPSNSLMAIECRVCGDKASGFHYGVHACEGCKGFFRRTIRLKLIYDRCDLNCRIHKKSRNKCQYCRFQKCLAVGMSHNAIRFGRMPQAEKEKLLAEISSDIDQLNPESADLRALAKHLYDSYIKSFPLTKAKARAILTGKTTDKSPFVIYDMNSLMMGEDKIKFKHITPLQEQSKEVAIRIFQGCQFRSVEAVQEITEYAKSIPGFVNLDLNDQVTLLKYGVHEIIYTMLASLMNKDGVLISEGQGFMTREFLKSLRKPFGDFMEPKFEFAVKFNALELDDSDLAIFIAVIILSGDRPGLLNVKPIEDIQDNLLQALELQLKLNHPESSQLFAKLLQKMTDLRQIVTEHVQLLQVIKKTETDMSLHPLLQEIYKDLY
zebrafish Thyroid Hormone Receptor alpha (TRa), thraa (gene 30670), sequence (Q98867 whole entry, looked up, the tested form may be a part): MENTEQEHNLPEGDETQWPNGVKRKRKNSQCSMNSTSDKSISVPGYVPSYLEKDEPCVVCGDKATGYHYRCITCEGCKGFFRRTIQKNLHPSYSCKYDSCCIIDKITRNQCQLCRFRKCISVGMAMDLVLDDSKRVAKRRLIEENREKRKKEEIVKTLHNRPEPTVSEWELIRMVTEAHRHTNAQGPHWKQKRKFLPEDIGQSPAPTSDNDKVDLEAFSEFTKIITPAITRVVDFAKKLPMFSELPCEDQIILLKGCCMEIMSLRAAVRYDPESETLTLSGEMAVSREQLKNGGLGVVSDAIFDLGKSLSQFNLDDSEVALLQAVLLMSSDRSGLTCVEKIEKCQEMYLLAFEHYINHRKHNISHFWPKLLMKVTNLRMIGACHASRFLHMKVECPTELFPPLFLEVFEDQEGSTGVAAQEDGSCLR
human Thyroid hormone Receptor alpha (TRa), THRA (gene 7067), sequence (P10827 whole entry, looked up, the tested form may be a part): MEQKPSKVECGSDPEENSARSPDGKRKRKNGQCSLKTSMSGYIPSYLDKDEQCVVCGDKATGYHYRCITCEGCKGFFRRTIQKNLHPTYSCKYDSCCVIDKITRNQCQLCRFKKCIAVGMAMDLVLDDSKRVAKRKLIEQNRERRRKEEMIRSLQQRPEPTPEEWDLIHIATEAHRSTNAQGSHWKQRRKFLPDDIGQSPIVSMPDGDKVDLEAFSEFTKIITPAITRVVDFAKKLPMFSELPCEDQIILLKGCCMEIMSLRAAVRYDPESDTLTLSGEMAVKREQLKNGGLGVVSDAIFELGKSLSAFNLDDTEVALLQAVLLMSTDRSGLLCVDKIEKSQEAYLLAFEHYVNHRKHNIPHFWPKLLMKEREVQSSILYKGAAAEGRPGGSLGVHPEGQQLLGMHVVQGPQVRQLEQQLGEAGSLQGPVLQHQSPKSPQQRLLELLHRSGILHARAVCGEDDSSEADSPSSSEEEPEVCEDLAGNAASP
Nuclear receptor subfamily 1 group I member 2 (Mus musculus), sequence (O54915 whole entry, looked up, the tested form may be a part): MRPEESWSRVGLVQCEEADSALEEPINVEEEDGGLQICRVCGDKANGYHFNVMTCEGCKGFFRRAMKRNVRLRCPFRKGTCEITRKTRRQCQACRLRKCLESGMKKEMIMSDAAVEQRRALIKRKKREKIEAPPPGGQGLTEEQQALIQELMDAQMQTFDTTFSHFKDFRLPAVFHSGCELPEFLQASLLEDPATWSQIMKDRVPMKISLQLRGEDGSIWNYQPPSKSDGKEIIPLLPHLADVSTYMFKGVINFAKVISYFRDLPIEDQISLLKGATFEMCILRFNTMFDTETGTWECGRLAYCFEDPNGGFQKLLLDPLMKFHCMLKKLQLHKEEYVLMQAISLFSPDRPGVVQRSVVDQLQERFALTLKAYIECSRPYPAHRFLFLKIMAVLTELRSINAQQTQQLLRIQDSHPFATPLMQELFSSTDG

O=c1oc2ccccc2c(O)c1C(CC(O)c1ccc(-c2ccc(Br)cc2)cc1)c1ccccc1 (stereo not given)
inactive: [5] | [6]
active: [1] 1.64 µM | [2] 2.5 µM | [3] 31.6 µM | [4] 6.09 µM

CC(O)(CS(=O)(=O)c1ccc(F)cc1)C(=O)Nc1ccc(C#N)c(C(F)(F)F)c1 (stereo not given)
inactive: [1] | [2] | [7] | [4] | [5] | [8] | [6] | [9]
active: [2] 46.2 µM | [3] 4.25 µM

COCCl
active: [3] 7.08 µM
inactive: [1] | [2] | [3] | [4] | [5] | [9]

CCOP(=S)(OCC)O/N=C(\C#N)c1ccccc1
active: [1] 27.4 µM and 10.3 µM | [2] 22.4 µM and 15.5 µM | [3] 4.3 µM and 2.37 µM
not listed: [10]
inactive: all other assays above

[Cl][Sn]([c]1ccccc1)([c]1ccccc1)[c]1ccccc1
active: [1] 0.041 µM | [2] 0.184 µM | [7] 0.925 µM
inactive: [4] | [5] | [8] | [6]

Oc1cc(Cl)c(Cl)cc1Cl
inactive: [3] | [7] | [4] | [5] | [6] | [10] | [9]
active: [1] 60.1 µM and 44.2 µM | [2] 65 µM and 35 µM | [5] 21.7 µM | [9] 26.3 µM
